Results reported in the supplement of paper PMC10849652.
Targets with a hit are over-represented here; the source holds about 7,900 in all. About 0.6% of all pairs of compound and target were hits. Values without a mark were called inactive.

How the values were obtained:
Experiment in all cases: log2 fold change, soluble protein after heating vs DMSO (PISA); higher = thermal stabilisation; K562 cells, 10 uM, 30 min; active = over 0.2 and 3.5 SD of the protein, either way, in both replicates (recomputed)
[1] = compound: CC1=C(C=C(C=C1)NC(=O)C2=CC(=CC=C2)C(C)(C)C#N)NC3=CC4=C(C=C3)N=CN(C4=O)C
Method in brief: (§1)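 K562 cells at 2×10^6 cells/mL were given 10 μM compound for 30 min. Aliquots then went through 3 min of heating across 48°C-58°C, were pooled, and were extracted in PBS with 0.5% NP-40 at 4°C, and the supernatant after 21,000xg for 90 min was quantified by TMTpro 16plex LC-MS/MS with channel sums equalised. Thermal stability relative to control samples, from duplicates, is given as log2 fold change.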

[2] = compound: CC1=C(C=C(C=C1)NC(=O)C2=CC(=CC=C2)N(C)C)NC(=O)C3=CC=C(C=C3)O
Method in brief: as §1

[3] = compound: CC1=CC=C(C=C1)SC2=C3C=C(SC3=CN=C2)C(=O)N
Method in brief: as §1

[4] = compound: CC1=NC(=CC=C1)C2=C(N=C(N2)C(C)(C)C)C3=CC4=NC=CN=C4C=C3
Method in brief: as §1

Nexturastat A = compound: CCCCN(Cc1ccc(C(=O)NO)cc1)C(=O)Nc1ccccc1 [Nexturastat A]
Method in brief: as §1

vemurafenib = compound: CCCS(=O)(=O)Nc1ccc(F)c(C(=O)c2c[nH]c3ncc(-c4ccc(Cl)cc4)cc23)c1F [vemurafenib]
Method in brief: as §1

[5] = compound: CCCS(=O)(=O)Nc1ccc(F)c(C(=O)c2c[nH]c3ncc(Cl)cc23)c1F
Method in brief: as §1

[6] = compound: CCCc1cc(C)[nH]c(=O)c1CNC(=O)c1cc(-c2ccnc(N3CCN(C)CC3)c2)cc2c1cnn2C(C)C
Method in brief: as §1

givinostat = compound: CCN(CC)Cc1ccc2cc(COC(=O)Nc3ccc(C(=O)NO)cc3)ccc2c1 [givinostat]
Method in brief: as §1

barasertib = compound: CCN(CCCOc1ccc2c(Nc3cc(CC(=O)Nc4cccc(F)c4)[nH]n3)ncnc2c1)CCOP(=O)(O)O [barasertib]
Method in brief: as §1

[7] = compound: CC[C@@H]1C(=O)N(C)c2cnc(Nc3ccc(C(=O)NC4CCN(C)CC4)cc3OC)nc2N1C1CCCC1
Method in brief: as §1

volasertib = compound: CC[C@@H]1C(=O)N(C)c2cnc(Nc3ccc(C(=O)N[C@H]4CC[C@H](N5CCN(CC6CC6)CC5)CC4)cc3OC)nc2N1C(C)C [volasertib]
Method in brief: as §1

[8] = compound: CC[C@H](C)N1C=C(C2=C(C=C(C=C21)C3=CN=C(C=C3)N4CCNCC4)C(=O)NCC5=C(C=C(NC5=O)C)C)C
Method in brief: as §1

epoxomicin = compound: CC[C@H](C)[C@@H](C(=O)N[C@@H]([C@@H](C)O)C(=O)N[C@@H](CC(C)C)C(=O)[C@]1(CO1)C)NC(=O)[C@H]([C@@H](C)CC)N(C)C(=O)C [epoxomicin]
Method in brief: as §1

[9] = compound: CCn1c(C(=O)N(C2CC2)C2CC2)cc2c3c(ncn3C)c(Nc3cc(C)n(C)n3)nc21
Method in brief: as §1

[10] = compound: CCn1cc(-c2ccnc3[nH]c(-c4cccc(CN(C)C)c4)cc23)c(-c2ccc(NC(=O)N(C)C)cc2)n1
Method in brief: as §1

[11] = compound: CN(C)CC(=O)Nc1ccc2[nH]c(=O)c3ccccc3c2c1
Method in brief: as §1

rosiglitazone = compound: CN(CCOC1=CC=C(C=C1)C[C@H]2C(=O)NC(=O)S2)C3=CC=CC=N3 (racemic) [rosiglitazone]
Method in brief: as §1

[12] = compound: CN1C2=C(C3=C1C(=O)N(N=C3)CC4=CC(=CC=C4)N)SC(=C2)S(=O)C
Method in brief: as §1

[13] = compound: CN1CCC(CNc2ccc3ncc(-c4cccc(OC(F)(F)F)c4)n3n2)CC1
Method in brief: as §1

Chain of UniProt Q92930 (Q92930 whole entry, looked up): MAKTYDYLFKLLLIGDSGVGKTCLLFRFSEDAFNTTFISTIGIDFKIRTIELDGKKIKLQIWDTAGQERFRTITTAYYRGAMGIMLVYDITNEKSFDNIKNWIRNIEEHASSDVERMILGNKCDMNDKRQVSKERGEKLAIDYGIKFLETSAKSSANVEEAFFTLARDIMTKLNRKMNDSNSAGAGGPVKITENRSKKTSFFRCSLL
Chain of UniProt Q8TBN0 (Q8TBN0 whole entry, looked up): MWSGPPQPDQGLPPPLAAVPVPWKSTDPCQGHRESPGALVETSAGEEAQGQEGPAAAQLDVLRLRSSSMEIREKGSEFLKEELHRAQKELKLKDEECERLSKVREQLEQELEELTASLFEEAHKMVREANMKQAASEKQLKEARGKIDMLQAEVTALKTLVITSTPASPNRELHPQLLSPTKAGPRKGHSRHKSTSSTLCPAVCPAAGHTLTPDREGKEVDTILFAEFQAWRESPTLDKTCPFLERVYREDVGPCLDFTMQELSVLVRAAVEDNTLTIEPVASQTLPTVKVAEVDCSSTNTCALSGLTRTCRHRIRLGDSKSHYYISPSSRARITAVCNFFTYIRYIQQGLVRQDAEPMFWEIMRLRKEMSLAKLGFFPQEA
Chain of UniProt Q9UBS8 (Q9UBS8 whole entry, looked up): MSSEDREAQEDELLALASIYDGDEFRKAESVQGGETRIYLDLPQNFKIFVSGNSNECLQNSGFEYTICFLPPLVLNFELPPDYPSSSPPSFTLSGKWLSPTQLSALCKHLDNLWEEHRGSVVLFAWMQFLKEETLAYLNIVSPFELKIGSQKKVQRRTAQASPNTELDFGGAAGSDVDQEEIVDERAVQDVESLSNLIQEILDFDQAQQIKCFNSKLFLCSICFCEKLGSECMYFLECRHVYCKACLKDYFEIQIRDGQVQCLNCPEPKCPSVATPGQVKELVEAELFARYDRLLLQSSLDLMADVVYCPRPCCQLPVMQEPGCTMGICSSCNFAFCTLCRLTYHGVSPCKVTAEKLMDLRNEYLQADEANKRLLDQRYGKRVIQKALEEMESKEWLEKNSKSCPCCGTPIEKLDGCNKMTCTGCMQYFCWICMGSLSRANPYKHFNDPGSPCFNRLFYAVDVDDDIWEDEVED
Chain of UniProt P18754 (P18754 whole entry, looked up): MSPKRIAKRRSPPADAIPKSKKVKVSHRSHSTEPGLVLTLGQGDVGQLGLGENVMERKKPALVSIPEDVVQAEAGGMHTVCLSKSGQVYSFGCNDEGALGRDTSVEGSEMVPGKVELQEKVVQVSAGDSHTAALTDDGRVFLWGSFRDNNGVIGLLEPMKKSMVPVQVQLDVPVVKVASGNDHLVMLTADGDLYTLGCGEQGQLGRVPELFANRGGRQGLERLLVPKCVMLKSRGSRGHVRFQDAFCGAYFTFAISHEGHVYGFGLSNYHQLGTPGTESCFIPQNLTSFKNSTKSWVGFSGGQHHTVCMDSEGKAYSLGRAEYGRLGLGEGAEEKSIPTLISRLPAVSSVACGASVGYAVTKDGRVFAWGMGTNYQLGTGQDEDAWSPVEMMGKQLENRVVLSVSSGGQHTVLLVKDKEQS
Chain of UniProt Q5JTH9 (Q5JTH9 whole entry, looked up): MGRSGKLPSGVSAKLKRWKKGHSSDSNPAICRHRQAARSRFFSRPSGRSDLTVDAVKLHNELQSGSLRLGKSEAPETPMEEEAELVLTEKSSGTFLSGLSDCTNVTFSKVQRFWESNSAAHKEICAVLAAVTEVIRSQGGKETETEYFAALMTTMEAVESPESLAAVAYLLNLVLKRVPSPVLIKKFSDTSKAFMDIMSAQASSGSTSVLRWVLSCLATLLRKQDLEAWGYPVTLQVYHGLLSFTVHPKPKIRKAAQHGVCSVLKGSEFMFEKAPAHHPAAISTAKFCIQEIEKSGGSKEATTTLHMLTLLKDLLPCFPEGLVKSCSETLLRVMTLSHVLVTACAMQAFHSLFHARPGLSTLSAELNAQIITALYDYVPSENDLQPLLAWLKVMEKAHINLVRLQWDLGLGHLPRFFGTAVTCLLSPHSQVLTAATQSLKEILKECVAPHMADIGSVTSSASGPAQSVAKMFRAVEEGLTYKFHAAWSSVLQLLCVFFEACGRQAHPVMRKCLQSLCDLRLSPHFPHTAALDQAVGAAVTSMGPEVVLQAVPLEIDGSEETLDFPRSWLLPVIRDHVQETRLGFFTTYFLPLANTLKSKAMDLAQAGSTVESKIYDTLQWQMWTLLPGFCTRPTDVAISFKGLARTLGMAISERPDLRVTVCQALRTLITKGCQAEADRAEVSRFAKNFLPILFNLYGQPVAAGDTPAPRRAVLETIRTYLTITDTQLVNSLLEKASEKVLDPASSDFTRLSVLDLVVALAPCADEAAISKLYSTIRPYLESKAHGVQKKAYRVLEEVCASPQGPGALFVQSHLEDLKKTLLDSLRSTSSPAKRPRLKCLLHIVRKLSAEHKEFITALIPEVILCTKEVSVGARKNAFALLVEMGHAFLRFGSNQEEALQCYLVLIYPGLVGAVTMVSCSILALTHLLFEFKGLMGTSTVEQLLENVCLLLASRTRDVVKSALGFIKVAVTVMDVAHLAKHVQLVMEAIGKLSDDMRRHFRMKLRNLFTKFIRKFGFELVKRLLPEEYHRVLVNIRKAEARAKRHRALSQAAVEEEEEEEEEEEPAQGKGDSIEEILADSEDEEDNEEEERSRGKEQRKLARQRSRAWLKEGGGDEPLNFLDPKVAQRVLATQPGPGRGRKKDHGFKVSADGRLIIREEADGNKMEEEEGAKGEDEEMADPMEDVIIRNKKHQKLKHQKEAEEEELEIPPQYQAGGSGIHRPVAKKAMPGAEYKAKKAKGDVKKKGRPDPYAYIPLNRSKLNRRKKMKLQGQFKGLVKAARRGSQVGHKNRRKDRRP
Chain of UniProt Q9H4A4 (Q9H4A4 whole entry, looked up): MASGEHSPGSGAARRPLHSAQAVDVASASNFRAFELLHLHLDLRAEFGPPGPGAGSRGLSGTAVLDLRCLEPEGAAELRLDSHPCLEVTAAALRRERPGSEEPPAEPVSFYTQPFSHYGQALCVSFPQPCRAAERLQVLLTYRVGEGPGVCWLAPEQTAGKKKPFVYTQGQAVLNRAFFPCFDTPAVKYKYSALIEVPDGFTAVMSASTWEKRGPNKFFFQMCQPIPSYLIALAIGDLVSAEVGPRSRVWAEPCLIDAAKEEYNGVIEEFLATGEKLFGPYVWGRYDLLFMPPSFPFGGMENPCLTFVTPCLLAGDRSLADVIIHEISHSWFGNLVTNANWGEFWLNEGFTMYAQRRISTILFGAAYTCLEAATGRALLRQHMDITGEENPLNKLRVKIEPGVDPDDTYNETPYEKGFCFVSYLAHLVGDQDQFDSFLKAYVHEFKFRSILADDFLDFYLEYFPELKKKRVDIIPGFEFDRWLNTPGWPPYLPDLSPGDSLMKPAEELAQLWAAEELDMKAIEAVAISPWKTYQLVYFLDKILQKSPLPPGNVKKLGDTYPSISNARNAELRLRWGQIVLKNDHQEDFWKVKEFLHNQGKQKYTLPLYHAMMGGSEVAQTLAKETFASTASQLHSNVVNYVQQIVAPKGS
Chain of UniProt Q15287 (Q15287 whole entry, looked up): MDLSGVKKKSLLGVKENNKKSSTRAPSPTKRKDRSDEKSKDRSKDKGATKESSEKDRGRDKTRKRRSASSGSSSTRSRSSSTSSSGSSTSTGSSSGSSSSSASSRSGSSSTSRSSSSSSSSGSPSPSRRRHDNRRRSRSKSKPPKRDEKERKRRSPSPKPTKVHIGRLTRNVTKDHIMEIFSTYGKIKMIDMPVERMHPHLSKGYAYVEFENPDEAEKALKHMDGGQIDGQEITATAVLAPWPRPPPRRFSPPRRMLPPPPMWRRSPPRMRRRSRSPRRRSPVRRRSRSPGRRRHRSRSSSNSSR
Chain of UniProt Q13546 (Q13546 whole entry, looked up): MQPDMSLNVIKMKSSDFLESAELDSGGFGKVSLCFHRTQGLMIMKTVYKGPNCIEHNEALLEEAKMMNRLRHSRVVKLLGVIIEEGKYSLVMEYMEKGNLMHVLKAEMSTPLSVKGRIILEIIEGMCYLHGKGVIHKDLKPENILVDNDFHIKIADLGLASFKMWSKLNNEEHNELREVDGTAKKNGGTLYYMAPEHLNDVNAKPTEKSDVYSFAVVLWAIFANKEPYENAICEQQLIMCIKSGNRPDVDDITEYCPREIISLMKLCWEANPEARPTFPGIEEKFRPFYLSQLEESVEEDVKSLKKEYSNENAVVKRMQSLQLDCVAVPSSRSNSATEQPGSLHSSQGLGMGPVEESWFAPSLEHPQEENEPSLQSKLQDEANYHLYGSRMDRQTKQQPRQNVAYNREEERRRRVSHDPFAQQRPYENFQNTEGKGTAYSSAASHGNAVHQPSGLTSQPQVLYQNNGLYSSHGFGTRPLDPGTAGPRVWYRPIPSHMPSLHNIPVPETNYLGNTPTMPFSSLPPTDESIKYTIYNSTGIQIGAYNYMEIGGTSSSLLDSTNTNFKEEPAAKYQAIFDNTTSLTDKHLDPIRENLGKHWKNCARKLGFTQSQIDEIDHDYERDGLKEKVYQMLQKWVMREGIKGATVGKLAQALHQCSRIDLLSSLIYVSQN
Chain of UniProt Q9NSI8 (Q9NSI8 whole entry, looked up): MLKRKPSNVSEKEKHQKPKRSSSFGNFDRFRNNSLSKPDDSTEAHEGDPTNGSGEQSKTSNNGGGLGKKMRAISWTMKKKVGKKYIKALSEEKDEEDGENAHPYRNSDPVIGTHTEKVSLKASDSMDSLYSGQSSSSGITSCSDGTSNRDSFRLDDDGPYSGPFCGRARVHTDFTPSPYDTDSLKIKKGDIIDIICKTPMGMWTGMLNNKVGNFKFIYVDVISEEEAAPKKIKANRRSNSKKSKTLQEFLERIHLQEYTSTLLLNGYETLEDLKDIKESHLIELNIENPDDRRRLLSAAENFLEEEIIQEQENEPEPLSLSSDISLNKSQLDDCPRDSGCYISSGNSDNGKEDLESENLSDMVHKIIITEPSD
Chain of UniProt P51151 (P51151 whole entry, looked up): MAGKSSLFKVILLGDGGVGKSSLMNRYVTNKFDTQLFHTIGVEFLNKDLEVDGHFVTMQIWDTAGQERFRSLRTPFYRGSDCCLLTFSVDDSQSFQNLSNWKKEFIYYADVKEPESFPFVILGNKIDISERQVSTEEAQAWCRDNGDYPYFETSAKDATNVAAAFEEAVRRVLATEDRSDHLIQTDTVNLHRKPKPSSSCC

| Target | log2 fold change [1] | log2 fold change [2] | log2 fold change [3] | log2 fold change [4] | log2 fold change (Nexturastat A) | log2 fold change (vemurafenib) | log2 fold change [5] | log2 fold change [6] | log2 fold change (givinostat) | log2 fold change (barasertib) | log2 fold change [7] | log2 fold change (volasertib) | log2 fold change [8] | log2 fold change (epoxomicin) | log2 fold change [9] | log2 fold change [10] | log2 fold change [11] | log2 fold change (rosiglitazone) | log2 fold change [12] | log2 fold change [13] |
| --- | --- | --- | --- | --- | --- | --- | --- | --- | --- | --- | --- | --- | --- | --- | --- | --- | --- | --- | --- | --- |
| RIPK1 (UniProt Q13546) | 0.101 | -0.043 | -0.002 | -0.178 | 0.109 | 0.054 | 0.135 | 0.092 | 0.094 | 0.085 | -0.069 | -0.478 (active) | 0.12 | -0.01 | -0.046 | 0.041 | 0.08 | 0.111 | 0.022 | -0.099 |
| RAB3IL1 (UniProt Q8TBN0) | 0.005 | 0.002 | 0.008 | 0.02 | -0.124 | 0.018 | 0.062 | -0.025 | -0.024 | 0.015 | -0.018 | -0.136 | -0.001 | -0.001 | -0.014 | -0.15 | 0.009 | 0.029 | -0.035 | 0.013 |
| RAB8B (UniProt Q92930) | 0.055 | 0.013 | 0.073 | 0.081 | -0.082 | 0.192 | 0.018 | 0.109 | -0.014 | -0.016 | 0.036 | 0.033 | -0.039 | 0.229 | -0.011 | 0.003 | 0.013 | 0.085 | -0.05 | 0.227 |
| RARS (UniProt P54136) | 0.005 | 0.006 | -0.011 | -0.048 | 0.325 | -0.018 | 0.058 | 0.075 | 0.016 | 0.037 | 0.059 | -0.172 | 0.072 | -0.085 | -0.099 | 0.107 | 0.013 | 0.034 | 0.26 | -0.111 |
| RAB9A (UniProt P51151) | 0.036 | 0.033 | 0.017 | 0.018 | 0.017 | -0.012 | -0.024 | 0.003 | 0.054 | -0.011 | -0.061 | -0.024 | -0.001 | 0.064 | -0.003 | 0.004 | 0.034 | 0 | -0.034 | -0.252 (active) |
| RNF14 (UniProt Q9UBS8) | 0.039 | -0.034 | 0.004 | 0.05 | -0.04 | 0.026 | 0.04 | 0.029 | -0.07 | 0.036 | -0.054 | -0.288 (active) | 0.037 | -0.075 | 0.002 | -0.032 | -0.019 | 0.032 | -0.049 | -0.025 |
| SCCPDH (UniProt Q8NBX0) | 0.147 | -0.092 | 0.074 | 0.037 | -0.232 | -0.016 | -0.123 | 0.016 | 0.183 | 0.046 | 0.083 | 0.158 | -0.06 | -0.024 | 0.008 | -0.07 | 0.039 | 0.022 | -0.194 | 0.216 |
| RNPS1 (UniProt Q15287) | -0.043 | 0.015 | 0.017 | 0.031 | 0.245 | -0.001 | -0.033 | -0.024 | 0.071 | 0.015 | 0.062 | -0.155 | 0.049 | -0.126 | -0.043 | -0.008 | 0.031 | -0.08 | 0.016 | 0.006 |
| RPS27A (UniProt P62979) | -0.023 | -0.011 | -0.179 | -0.075 | 0.368 | -0.126 | -0.224 | 0.152 | -0.109 | -0.119 | -0.061 | 0.36 | 0.05 | -0.078 | 0.021 | 0.033 | -0.153 | -0.145 | 0.155 | 0.194 |
| RRP12 (UniProt Q5JTH9) | 0.036 | -0.012 | 0.094 | -0.043 | 0.371 | -0.087 | -0.012 | 0.074 | 0.209 | -0.018 | 0.246 | 0 | 0.029 | 0.054 | -0.036 | -0.057 | -0.046 | 0.026 | 0.066 | 0.161 |
| RCC1 isoform 2 (UniProt P18754) | 0.197 | -0.129 | 0.073 | 0.055 | -0.027 | 0.13 | 0.104 | 0.111 | 0.087 | 0.053 | -0.037 | -0.063 | 0.044 | 0.118 | -0.185 | -0.02 | 0.168 | 0.053 | -0.09 | 0.11 |
| SAMSN1 isoform 3 (UniProt Q9NSI8) | 0.014 | -0.011 | 0.029 | 0.017 | -0.027 | -0.001 | 0.029 | 0 | 0.02 | 0.042 | -0.069 | -0.153 | 0.026 | 0.018 | -0.02 | -0.065 | 0.017 | 0.067 | 0 | -0.253 (active) |
| SLC1A5 (UniProt Q15758) | 0.007 | 0.002 | 0.019 | -0.01 | -0.053 | -0.006 | 0.012 | -0.01 | -0.022 | -0.04 | 0.095 | 0.027 | -0.043 | -0.001 | 0.042 | -0.014 | -0.02 | -0.009 | -0.114 | 0.226 (active) |
| RSRC2 (UniProt Q7L4I2) | -0.048 | 0.04 | -0.058 | 0 | 0.015 | 0.007 | 0.003 | -0.063 | -0.013 | 0.01 | 0.003 | -0.032 | -0.022 | 0.031 | 0.006 | -0.043 | 0.007 | 0.008 | -0.028 | -0.025 |
| RNPEP (UniProt Q9H4A4) | 0.032 | -0.024 | 0.002 | 0.023 | -0.023 | 0.058 | 0.052 | -0.013 | -0.112 | 0.036 | 0.015 | -0.303 (active) | 0.078 | 0.042 | -0.074 | -0.09 | 0.034 | 0.077 | -0.036 | -0.119 |
| RB1CC1 (UniProt Q8TDY2) | -0.061 | -0.005 | 0.025 | -0.031 | 0.161 | -0.022 | -0.034 | 0.147 | 0.102 | -0.008 | 0.051 | -0.022 | -0.086 | 0.063 | -0.118 | -0.07 | -0.077 | 0.01 | 0.047 | -0.116 |
